An excerpt weighted towards active compounds, which were near 15% of everything screened.
Gal4-VP16 FLuc – inhibits Gal4-VP16 luciferase reporter, ROR gamma counter-screen; Drosophila S2 Gal4-VP16 UAS-luciferase, luminescence, 20 h; Potency, µM (series often up to 53.6 µM), for inactives: top-dose activity, negative = inhibition, usual class: inhibitors; 3.5% of 310,000 active;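 note: Gal4-VP16 expression switched on by copper sulfate through the metallothionein promoter; nearly all actives have a fitted effect of over 50% in size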
RORg inh – ROR gamma (mouse) transcription inhibition; Drosophila S2 Gal4-RORgamma UAS-luciferase reporter, 20 h; Potency, µM (highest dose often 53.6 µM), inactives show at the highest dose activity change, negative = inhibition, hits mostly inhibitors; P51450; AID 2551; 5.4% of 310,000 active; note: nearly all actives have a fitted effect of over 60% in size
Target sequence (P51450 whole entry, looked up, the tested form may be a part): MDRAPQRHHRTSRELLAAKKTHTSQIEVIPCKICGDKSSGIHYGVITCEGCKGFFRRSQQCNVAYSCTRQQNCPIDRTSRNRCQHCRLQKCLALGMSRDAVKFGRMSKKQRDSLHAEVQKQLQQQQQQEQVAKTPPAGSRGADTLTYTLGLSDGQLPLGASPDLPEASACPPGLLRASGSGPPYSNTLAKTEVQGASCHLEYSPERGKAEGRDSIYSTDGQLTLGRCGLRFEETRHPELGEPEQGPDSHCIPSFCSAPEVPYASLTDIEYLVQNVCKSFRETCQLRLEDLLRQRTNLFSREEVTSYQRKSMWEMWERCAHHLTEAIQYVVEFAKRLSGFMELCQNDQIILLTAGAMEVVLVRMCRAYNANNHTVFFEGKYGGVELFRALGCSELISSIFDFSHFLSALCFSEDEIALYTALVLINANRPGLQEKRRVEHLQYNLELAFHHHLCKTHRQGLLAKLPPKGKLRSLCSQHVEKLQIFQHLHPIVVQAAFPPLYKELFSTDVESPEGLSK
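Luminescence from a UAS-regulated Photinus luciferase reporter in stably transfected Drosophila Schneider cells is measured; decreased signal marks ROR gamma inhibition. Fusion expression is induced by 700 uM copper sulfate for 20 hr.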
ALOX12 inh – blocks human arachidonate 12S-lipoxygenase. purified 12hLO, xylenol orange hydroperoxide absorbance. Potency, µM (titrated, usually from 108 µM), without a hit: at the top dose activity change, negative = inhibition, actives largely listed as inhibitors. 1.1% of 580,000 active. AID 1671190
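Purified human 12hLO (150 nM final) in 25 mM Hepes, 0.01% Triton X-100, pH 7.0 was preincubated 15 min at room temperature with compound. Then 40 uM arachidonic acid was added, 30 min. Hydroperoxide was read by Fe-XO absorbance ratio 573/405 nm.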
DT40 TDP1 no CPT – qHTS for Inhibitors of human tyrosyl-DNA phosphodiesterase 1 (TDP1): qHTS in cells in absence of CPT; AID 686978, 2013; 15% of 420,000 active; Potency, µM (titrated, usually from 46.2 µM), for the others: at the top dose activity change, negative = growth inhibition, actives largely listed as inhibitors; DT40 Tdp1-/- hTDP1 cells, no CPT, ATP luminescence, 48 h; note: nearly all actives have a fitted effect of over 55% in size
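Seeded 400 DT40-hTDP1 cells/well (vehicle DMSO, no 20 nM CPT); pinned compounds; ≥48 hr at 37 °C; CellTiter-Glo luminescence as viability measure.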
DT40 TDP1 CPT – growth inhibition of DT40 Tdp1-/-;hTDP1 cells with camptothecin (screen for TDP1 inhibitors); Potency, µM (doses to about 46.2 µM), without a hit: at the top dose activity change, negative = growth inhibition, most hits filed as inhibitors; 12% of 420,000 active; chicken DT40 Tdp1-/-;hTDP1 cells + 20 nM CPT, ATP luminescence, 48 h; note: nearly all actives have a fitted effect of over 55% in size
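Cell growth measured by CellTiter-Glo luminescence after a minimum 48 h, 37 C compound exposure with 20 nM CPT in Tdp1-knockout DT40 cells stably expressing hTDP1, seeded 400/well; qHTS titration format.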
ELG1 DNA repair – blocks ELG1-dependent DNA repair in HEK293T cells. HEK293T ELG1-luciferase reporter, luminescence, 16 h; DNA damage induced by 5-fluorouridine. Potency, µM (top dose mostly 46.1 µM), inactives show at the top dose activity change, negative = inhibition, hits mostly inhibitors. 2.3% of 330,000 active. AID 504467; note: nearly all actives have a fitted effect of over 55% in size
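5-Fluorouridine DNA damage + compound/DMSO, 2,000 cells/well, 16 h, 37 °C/5% CO2. ONE-Glo, 30 min RT, luminescence. Readout = decrease in reporter signal.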
Numbers without * were called inactive; ? = inconclusive; nt = not tested or not shown; [ ] = remark or other dose. Calls come from the whole dose curve; as a rule, active = well fitted curve in the direction sought with a large enough effect; inconclusive = small, poorly fitted or top-dose-only effect, or another doubt; inactive = no such curve, though single readings can be large; an effect the other way counts as inactive or inconclusive. % is set by controls: 0 for no effect and ±100 for the full control effect; potency is the fitted concentration of half-maximal effect.

SMILES | Gal4-VP16 FLuc | RORg inh | ALOX12 inh | DT40 TDP1 no CPT | DT40 TDP1 CPT | ELG1 DNA repair
CCOC(=O)C1CCN(C(=O)c2nn(-c3ccc(OC)cc3)c(=O)c3c2c2ccccc2n3C)CC1 | nt | nt | -22% | ? | ? | nt
COc1cc(-c2nc3ccccn3c2NCc2ccccc2)ccc1SC1CCCCC1 | nt | nt | nt | ? | 26µM* | ?
COc1ccccc1NC(=O)C1CCCN(c2ncnc3onc(-c4ccc(F)cc4)c23)C1 (stereo not given) | nt | nt | 2% | 16µM* | ? | nt
Oc1ccc(O)c(C=NNC(=S)NC2CC3CC2C2C=CCC32)c1 (stereo not given) | nt | nt | ? | ? | 18µM* | nt
Cn1c(-c2ccc(C(C)(C)C)cc2)n[nH]c1=S | 5.6µM* | 3.2µM* | ? | ? | ? | ?
CCOC(=O)C1=CNc2nncn2C1(O)C(F)(F)F (stereo not given) | nt | nt | -30% | nt | nt | nt
COc1ccc(NC(=O)CN2CCN(C(C)=O)CC2)cc1S(=O)(=O)N1CCOCC1 | nt | nt | -36% | 2% | 1% | 4%
CCc1ccc(-n2c(=O)c3cccnc3n2CC(=O)N(CC)c2cccc(C)c2)cc1 | nt | nt | -10% | 13µM* | 23µM* | nt
CCc1ccc(Sc2cc(C(=O)NCc3ccccc3OC)c3ccccc3n2)cc1 | nt | nt | -14% | 18µM* | 21µM* | nt
Cc1ccc(Cl)cc1N1CCN(C(=O)C2CCN(S(=O)(=O)c3cnc[nH]3)CC2)CC1 | -5% | 2% | 0% | ? | ? | -14%
COc1ccc2[nH]cc(CCNC(=O)C[C@H]3NC(=O)c4ccccc4NC3=O)c2c1 | nt | nt | 3% | nt | nt | nt
Cc1ccc(NC2=CC(=O)c3sc(C)nc3C2=O)cc1 | 2.5µM* | 2.2µM* | 30% | nt | nt | nt
Cc1ccc(CN2C(=O)c3ccccc3C2c2nnnn2-c2c(C)cccc2C)cc1 (stereo not given) | nt | nt | -11% | 29µM* | ? | nt
CCOc1ccc(-c2csc(NC(=O)CSC3=NC(=O)CN3C(C)=O)n2)c2ccccc12 | 7.9µM* | 11µM* | 6% | -30% | 1% | ?
COc1ccccc1C(=O)N1CCc2nc(C3CC3)nc(-c3ccc(Cl)cc3)c2C1 | nt | nt | 45µM* | nt | nt | nt
C=C(CC[C@]12OC(C(=O)O)C(O)(C(=O)O)C(C(=O)O)(O1)C(OC(=O)/C=C/[C@@H](C)C[C@@H](C)CC)C2O)[C@@H](OC(C)=O)[C@H](C)Cc1ccccc1 (stereo not given in full) | nt | nt | 28% | 7.9µM* | 8.9µM* | nt
CCOc1ccc(C(=O)Nc2ccc3oc(-c4ccc5ccccc5c4)nc3c2)cc1 | nt | nt | -2% | ? | 3.7µM* | nt
CC(=O)Nc1ccccc1-c1nc2ccccc2n(C(C)C(=O)Nc2ccccc2C(F)(F)F)c1=O (stereo not given) | nt | nt | 0% | ? | -28% | nt
CCOc1cc(Cl)c(S(=O)(=O)NCCCn2ccnc2)cc1Cl | nt | nt | 24% | 16µM* | 21µM* | ?
O=C(Nc1ccc(F)cc1)Nc1nnc(Cc2ccccc2F)s1 | 28% | -6%[1.91 µM] | 27% | 13µM* | 16µM* | -9%
Cc1ccc(C)c(S(=O)(=O)N2CCCC2c2nc3ccccc3[nH]2)c1 (stereo not given) | nt | nt | -4% | nt | nt | nt
O=c1c(-c2n[nH]c(=S)n2-c2ccccc2)cccn1Cc1cccc(Cl)c1 | -9% | 13µM* | -6% | -3% | 2% | 4%
CC(=O)NCCC(=O)N1CCCCC1C(=O)Nc1ccc(-n2nc(C)cc2C)cc1 (stereo not given) | nt | nt | 11% | nt | nt | nt
Cc1cccc(CNc2ncnc3ccc(-c4ccoc4)cc23)c1 | 5% | 0% | ? | 13µM* | 21µM* | ?
Cc1ccc(-n2c(Cl)c(Cl)nc(Cl)c2=O)cc1 | 5µM* | 2.8µM* | nt | 0.92µM* | 0.29µM* | 6.5µM*
SMILES | Gal4-VP16 FLuc | RORg inh | ALOX12 inh | DT40 TDP1 no CPT | DT40 TDP1 CPT | ELG1 DNA repair
COCCn1c(=O)sc2ccccc2c1=O | 5% | 1% | 5% | ? | 21µM* | 6%
CCn1c(NC(=O)c2cccc(Cn3cc(Cl)cn3)c2)nc2ccccc21 | 2µM* | 2.8µM* | 45% | 15µM* | 15µM* | ?
CC(=O)NNC(=S)Nc1cc(Cl)cc(Cl)c1 | nt | nt | -2% | nt | nt | nt
Cc1ccc(S(=O)(=O)N2CCCN(S(=O)(=O)c3ccc4c(c3)OCCO4)CC2)cc1 | -8% | 80% | 17% | 11µM* | 11µM* | ?
Cc1cc(-c2csc(NC(=O)c3ccc(S(=O)(=O)N(C)C)cc3)n2)c(C)n1-c1ccccc1 | 0% | -26% | -21% | 18µM* | ? | 9.2µM*
CN(C)S(=O)(=O)c1cccc(NC(=O)CCSc2ccc(Cl)cc2)c1 | -12% | ? | -8% | ? | ? | ?
O=C1CCCN1C1CCN(S(=O)(=O)c2ccccc2)CC1 | nt | nt | 40%[176 µM] | nt | nt | nt
COc1cccc(/C=N/N2CCN(C3c4ccccc4-c4ccccc43)CC2)c1O | -3% | 17% | 7% | 16µM* | ? | ?
Cn1c(=O)c2c(ncn2CC(O)COCc2ccccc2)n(C)c1=O (stereo not given) | nt | nt | 0% | nt | nt | nt
N#C/C(=C/c1ccccc1OC(F)F)C(=O)Nc1cccc(C(F)(F)F)c1 | nt | nt | -63% | nt | nt | nt
CCCn1cc(S(=O)(=O)c2ccccc2)c(=O)c2cc(F)c(N3CCCC3)cc21 | nt | nt | -17% | ? | ? | nt
CC12CCC(C(=O)N(CSC(=S)N/N=C\c3ccccc3Cl)C1=O)C2(C)C (stereo not given) | 0% | ? | ? | ? | -11% | -11%
Cc1nc2cnc3ccc(C#Cc4cccnc4)cc3c2n1-c1ccc(C(C)(C)C#N)cc1 | nt | nt | -11%[57.4 µM] | nt | nt | nt
CNC(=O)[C@@H]1CN(Cc2cccc(OC(F)(F)F)c2)C[C@H]1CO | nt | nt | 18% | nt | nt | nt
CCCc1cc(C(=O)Cc2ccc(F)cc2)c(O)cc1O | ? | 11µM* | ? | ? | ? | -2%
Cc1nc2nc3ccn(CCN(C)C)c(=O)c3c(-c3ccccc3)n2n1 | nt | nt | -21% | nt | nt | nt
Cc1oc(-c2cccc(Br)c2)nc1CSc1nc2ncccc2[nH]1 | nt | nt | 0% | ? | ? | nt
Cc1cccc(C)c1-n1nnnc1C1c2ccccc2C(=O)N1CCOc1ccccc1 (stereo not given) | nt | nt | -18% | ? | -7% | nt
CC1(C)C(=O)C2(CCCCC2)C(=O)OC1c1ccc(Br)cc1 (stereo not given) | nt | nt | 2% | nt | nt | nt
CC1=Nc2ccccc2N=C(NC(=O)CSC(=S)N2CCCCC2)C1c1ccccc1 (stereo not given) | 7% | 27% | 177% | ? | -20% | 21µM*
COc1ccc(N2CCN(C(=O)CS(=O)Cc3nc(-c4ccc(OC)c(OC)c4)oc3C)CC2)cc1 (stereo not given) | 6% | 0% | -2% | ? | ? | -18%
CCN(Cc1cccs1)C(=O)/C=C/c1cccnc1 | nt | nt | 13% | nt | nt | nt
N#Cc1ccc(C(C(=O)NC2CCCCC2)n2c(=O)c(-c3ccco3)nc3ccccc32)cc1 (stereo not given) | nt | nt | -29% | 16µM* | 15µM* | nt

Bioassay records from PubChem.
